The AC50 is the concentration giving half of the maximal activity seen.

Results filed as inconclusive are left out. The source made the active and inactive calls. The calls were made as follows, unless noted: active = hit-call score of the fitted dose curve at least 0.9, where 1 is the maximum; inactive = score below 0.9.

Assay [1] addresses human Retinoid X Receptor beta (RXRb), RXRB (gene 6257) (UniProt P28702). The assay is described as follows: ATG_RXRb_TRANS: Attagene TRANS-FACTORIAL HepG2 Assay for human Retinoid X Receptor beta (RXRb) (AID 2283013; active = hit-call score of the fitted dose curve at least 0.9, where 1 is the maximum). In short, it runs like this:
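Readout is reporter transcript induction after 24 h dosing. It is measured by RT-PCR of total RNA followed by fluorescent capillary electrophoresis. HepG2 liver cells carry transfected multiple reporter units driven by an exogenous RXRb-Gal4 fusion; activity is relative to DMSO.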

Assay [2] concerns the target human Vitamin D Receptor (VDR), VDR (gene 7421) (UniProt P11473). The assay is described as follows: ATG_VDR_TRANS: Attagene TRANS-FACTORIAL HepG2 Assay for human Vitamin D Receptor (VDR) (AID 2283022; active = hit-call score of the fitted dose curve at least 0.9, where 1 is the maximum). Put shortly: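 HepG2 cells were transiently transfected with multiple GAL4-UAS reporter units, so signal reflects exogenous chimeric receptor-Gal4 activity. After 24 h compound exposure, reporter mRNA was measured by RT-PCR, fluorescent labelling and capillary electrophoresis, fitted for gain of signal versus DMSO.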

Assay [3] deals with human Thyroid Receptor alpha (THRa1), THRA (gene 7067) (UniProt P10827). The assay can be described thus: ATG_THRa1_TRANS: Attagene TRANS-FACTORIAL HepG2 Assay for human Thyroid Receptor alpha (THRa1) (AID 2283014; active = hit-call score of the fitted dose curve at least 0.9, where 1 is the maximum). In short, it runs like this: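 HepG2 cells transiently transfected with multiplexed GAL4-UAS reporter units for exogenous chimeric THRa1-Gal4; reporter mRNA measured 24 h after dosing by RT-PCR, 6-FAM labelling, HpaI digestion and capillary electrophoresis. Gain-of-signal fitted versus DMSO baseline.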
Chain of human Thyroid Receptor alpha (THRa1), THRA (gene 7067) (P10827 whole entry, looked up, the tested form may be a part): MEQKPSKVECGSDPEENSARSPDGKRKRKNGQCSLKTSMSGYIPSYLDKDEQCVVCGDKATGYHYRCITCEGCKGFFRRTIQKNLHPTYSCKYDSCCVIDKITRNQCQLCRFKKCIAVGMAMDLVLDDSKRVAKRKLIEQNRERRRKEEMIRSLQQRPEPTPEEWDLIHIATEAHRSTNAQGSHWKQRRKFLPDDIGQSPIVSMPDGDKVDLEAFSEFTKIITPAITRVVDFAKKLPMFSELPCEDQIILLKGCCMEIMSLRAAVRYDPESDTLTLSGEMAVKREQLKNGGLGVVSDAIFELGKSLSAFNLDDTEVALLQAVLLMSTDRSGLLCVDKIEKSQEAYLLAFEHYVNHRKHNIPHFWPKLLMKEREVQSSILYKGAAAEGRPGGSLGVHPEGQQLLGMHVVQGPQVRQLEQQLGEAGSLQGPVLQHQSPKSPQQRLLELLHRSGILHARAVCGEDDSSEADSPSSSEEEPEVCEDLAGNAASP

Read-out in assay [4]: E-selectin (Homo sapiens) (UniProt P16581)
The assay can be described thus: BSK_3C_Eselectin: BioMAP Diversity Plus: 3C Assay for Eselectin Biomarker Activity (AID 2283015).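 As to outcome: cell surface E-selectin protein quantified by ELISA 24 h after dosing.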 Conditions: primary human endothelial cells (HUVEC); actives raise or lower the signal. Put shortly: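 Primary human umbilical vein endothelial cells (3C system) were dosed with chemical and cell-surface E-selectin measured by ELISA 24 h later. Bidirectional curve fitting used DMSO as negative control and baseline.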

Read-out in assay [5]: Interleukin-1 alpha (IL1a), IL1A (gene 3552)
The assay is described as follows: BSK_BE3C_IL1a: BioMAP Diversity Plus: BE3C Assay for Interleukin-1 alpha (IL1a) Biomarker Activity (AID 2283016). The conditions noted are these: primary human bronchial epithelial cells; actives raise or lower the signal. In short, it runs like this:
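IL-1a measured by ELISA after 24 h treatment of human primary bronchial epithelial cells, with gain or loss of signal fitted versus DMSO. Parallel cultures stained with SRB gauge overt cytotoxicity.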

Read-out in assay [6]: Monocyte Chemoattractant Protein-1 (MCP1), CCL2 (gene 6347)
The assay can be described thus: BSK_3C_MCP1: BioMAP Diversity Plus: 3C Assay for Monocyte Chemoattractant Protein-1 (MCP1) Biomarker Activity (AID 2283017). Conditions: primary human endothelial cells (HUVEC); actives raise or lower the signal. In short, it runs like this:
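Primary human umbilical vein endothelial cells (3C system) were exposed to test chemical for 24 h, after which MCP-1 was quantified by ELISA. Activity was fitted bidirectionally against DMSO as negative control and baseline.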

Read-out in assay [7]: Monocyte Chemoattractant Protein-1 (MCP1), CCL2 (gene 6347)
The assay can be described thus: BSK_4H_MCP1: BioMAP Diversity Plus: 4H Assay for Monocyte Chemoattractant Protein-1 (MCP1) Biomarker Activity (AID 2283018). The conditions noted are these: primary human endothelial cells (HUVEC); actives raise or lower the signal. In short, it runs like this: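 ELISA of MCP-1 (CCL2) 24 h after chemical dosing of HUVEC in the BioMAP 4H system. Gain or loss versus DMSO fitted; parallel SRB staining (560 nm) tracked overt cytotoxicity.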

Read-out in assay [8]: Human Leukocyte Antigen - DR isotype (HLADR), HLA-DRA (gene 3122)
The assay can be described thus: BSK_3C_HLADR: BioMAP Diversity Plus: 3C Assay for Human Leukocyte Antigen - DR isotype (HLADR) Biomarker Activity (AID 2283019). Conditions: primary human endothelial cells (HUVEC); actives raise or lower the signal. Put shortly:
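Primary human umbilical vein endothelial cells (3C system) were dosed with compound and cell-surface HLA-DR was quantified by ELISA at 24 h. Activity was fitted bidirectionally against DMSO as negative control and baseline.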

Read-out in assay [9]: Interleukin-8 (IL8), CXCL8 (gene 3576)
The assay is described as follows: BSK_3C_IL8: BioMAP Diversity Plus: 3C Assay for Interleukin-8 (IL8) Biomarker Activity (AID 2283020). Conditions: primary human endothelial cells (HUVEC); actives raise or lower the signal. In short, it runs like this: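 IL-8 was measured by ELISA in HUVEC cultures 24 h after chemical dosing, with gain or loss of signal fitted relative to DMSO. Parallel SRB total-protein staining tracked overt cytotoxicity.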

Read-out in assay [10]: Monokine induced gamma interferon (MIG), CXCL9 (gene 4283)
The assay is described as follows: BSK_3C_MIG: BioMAP Diversity Plus: 3C Assay for Monokine induced gamma interferon (MIG) Biomarker Activity (AID 2283021). Conditions: primary human endothelial cells (HUVEC); actives raise or lower the signal. Put shortly:
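ELISA measurement of MIG in human umbilical vein endothelial cells 24 h after treatment. Cytotoxicity tracked by SRB staining in parallel cultures; gain or loss of signal fitted relative to DMSO.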

Assay [11] in a line: BSK_3C_SRB: Viability Assessment in the BioMAP Diversity Plus: 3C Assay (AID 2283023).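 Also: fitted both ways against DMSO so a hit may be signal rise or drop.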 The conditions noted are these: primary human endothelial cells (HUVEC). In short, it runs like this:
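Primary human umbilical vein endothelial cells in the 3C system were read 24 h after compound dosing. Total protein was stained with 0.1% sulforhodamine B after 10% TCA fixation and read at 560 nm, with bidirectional fitting against DMSO as baseline.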

Read-out in assay [12]: Matrix Metallopeptidase 1 (MMP1), MMP1 (gene 4312)
The assay can be described thus: BSK_BE3C_MMP1: BioMAP Diversity Plus: BE3C Assay for Matrix Metallopeptidase 1 (MMP1) Biomarker Activity (AID 2283024). Conditions: primary human bronchial epithelial cells; actives raise or lower the signal. In short, it runs like this:
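ELISA measurement of MMP-1 after 24 h compound exposure of primary human bronchial epithelial cells. Changes in either direction fitted relative to DMSO; parallel SRB staining checked overt cytotoxicity.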

Assay [13] in a line: BSK_3C_Vis: BioMAP Diversity Plus: 3C Assay for Morphology Visualization (AID 2283025).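 Also: fitted both ways so gain or loss versus DMSO counts.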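 As to AC50: light microscopy image of cell morphology used as background control.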 The conditions noted are these: primary human endothelial cells (HUVEC). Put shortly:
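Light-microscopy visualization of HUVEC cultures at 24 h post-treatment, with DMSO as baseline for bidirectional fitting.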

Read-out in assay [14]: Pselectin, SELP (gene 6403)
The assay can be described thus: BSK_4H_Pselectin: BioMAP Diversity Plus: 4H Assay for Pselectin Biomarker Activity (AID 2283026). Conditions: primary human endothelial cells (HUVEC); actives raise or lower the signal. Put shortly: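 ELISA of surface P-selectin on HUVEC, 24 h after dosing, with parallel SRB staining (0.1% after 10% TCA fixation, 560 nm) for overt cytotoxicity. Activity fitted in both directions relative to DMSO.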

Assay [15] is described as follows: BSK_4H_SRB: Viability Assessment in the BioMAP Diversity Plus: 4H Assay (AID 2283027).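 Also: cells exposed to compound for 24 h before staining.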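 As to AC50: curves fitted both ways versus DMSO so AC50 may be loss or gain.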 Conditions: primary human endothelial cells (HUVEC). Put shortly:
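Cytotoxicity read-out in primary human endothelial cells: after 24 h compound exposure, cells were TCA-fixed (10%), stained with 0.1% SRB and absorbance taken at 560 nm. Values fitted in both directions relative to DMSO.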

A short description of assay [16]: BSK_BE3C_SRB: Viability Assessment in the BioMAP Diversity Plus: BE3C Assay (AID 2283028). Conditions: primary human bronchial epithelial cells. Put shortly:
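Human primary bronchial epithelial cells were exposed to test chemicals for 24 h. Total protein in parallel cultures was then measured by staining with 0.1% sulforhodamine B after 10% TCA fixation, with absorbance read at 560 nm. Activity was fitted bidirectionally against DMSO.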

Read-out in assay [17]: Urokinase-type plasminogen activator receptor (uPAR), PLAUR (gene 5329)
The assay can be described thus: BSK_4H_uPAR: BioMAP Diversity Plus: 4H Assay for Urokinase-type plasminogen activator receptor (uPAR) Biomarker Activity (AID 2283030). The conditions noted are these: primary human endothelial cells (HUVEC); actives raise or lower the signal. Put shortly:
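Primary human umbilical vein endothelial cells were exposed to chemical for 24 h before cell-surface uPAR was quantified by ELISA. Activity was fitted bidirectionally against the DMSO negative control baseline.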

Read-out in assay [18]: Vascular endothelial growth factor receptor 2 (Homo sapiens) (UniProt P35968)
The assay is described as follows: BSK_4H_VEGFRII: BioMAP Diversity Plus: 4H Assay for Vascular endothelial growth factor receptor 2 (VEGFR2) Biomarker Activity (AID 2283031).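 As to AC50: cell-surface VEGFR2 protein level quantified by ELISA.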 The conditions noted are these: primary human endothelial cells (HUVEC); actives raise or lower the signal. In short, it runs like this:
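Primary human umbilical vein endothelial cells in the BioMAP 4H system were dosed with test chemical, and 24 h later VEGFRII was measured by ELISA. Activity was fitted bidirectionally against DMSO as negative control and baseline.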

Read-out in assay [19]: Human Leukocyte Antigen - DR isotype (HLADR), HLA-DRA (gene 3122)
The assay is described as follows: BSK_BE3C_HLADR: BioMAP Diversity Plus: BE3C Assay for Human Leukocyte Antigen - DR isotype (HLADR) Biomarker Activity (AID 2283032). The conditions noted are these: primary human bronchial epithelial cells; actives raise or lower the signal. Put shortly: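 Cell-surface HLA-DR ELISA readout at 24 h after dosing in the BE3C primary human lung bronchial epithelial system; gain or loss of signal against DMSO, with parallel sulforhodamine B staining of total protein for overt cytotoxicity.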

Chain of human Vitamin D Receptor (VDR), VDR (gene 7421) (P11473 whole entry, looked up, the tested form may be a part): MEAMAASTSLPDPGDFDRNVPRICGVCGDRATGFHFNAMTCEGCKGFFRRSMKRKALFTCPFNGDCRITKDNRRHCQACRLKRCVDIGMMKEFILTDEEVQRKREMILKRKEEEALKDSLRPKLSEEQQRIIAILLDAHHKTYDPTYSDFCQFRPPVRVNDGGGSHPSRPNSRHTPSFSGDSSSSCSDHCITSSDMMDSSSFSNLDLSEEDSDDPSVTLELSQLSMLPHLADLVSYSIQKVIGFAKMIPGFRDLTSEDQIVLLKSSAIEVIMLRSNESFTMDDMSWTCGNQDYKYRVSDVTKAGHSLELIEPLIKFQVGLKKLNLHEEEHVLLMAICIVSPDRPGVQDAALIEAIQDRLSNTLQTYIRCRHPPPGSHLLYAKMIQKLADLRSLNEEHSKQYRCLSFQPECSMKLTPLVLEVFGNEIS
Chain of E-selectin (Homo sapiens) (P16581 whole entry, looked up): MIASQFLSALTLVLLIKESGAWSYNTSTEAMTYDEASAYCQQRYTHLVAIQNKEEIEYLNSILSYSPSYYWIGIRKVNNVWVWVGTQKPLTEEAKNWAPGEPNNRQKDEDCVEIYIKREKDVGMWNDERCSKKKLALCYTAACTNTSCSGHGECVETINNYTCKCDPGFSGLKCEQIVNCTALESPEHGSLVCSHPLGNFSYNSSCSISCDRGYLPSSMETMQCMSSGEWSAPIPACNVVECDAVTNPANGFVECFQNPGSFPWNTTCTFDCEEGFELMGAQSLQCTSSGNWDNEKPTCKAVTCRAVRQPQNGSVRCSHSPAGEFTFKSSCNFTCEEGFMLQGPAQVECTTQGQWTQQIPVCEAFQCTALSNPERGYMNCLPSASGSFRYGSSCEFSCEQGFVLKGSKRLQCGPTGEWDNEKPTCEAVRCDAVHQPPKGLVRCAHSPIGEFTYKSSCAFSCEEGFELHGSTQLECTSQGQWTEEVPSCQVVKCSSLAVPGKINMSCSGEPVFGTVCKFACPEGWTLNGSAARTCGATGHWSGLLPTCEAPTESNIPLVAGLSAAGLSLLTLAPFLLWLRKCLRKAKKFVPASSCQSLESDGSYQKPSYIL
Chain of human Retinoid X Receptor beta (RXRb), RXRB (gene 6257) (P28702 whole entry, looked up, the tested form may be a part): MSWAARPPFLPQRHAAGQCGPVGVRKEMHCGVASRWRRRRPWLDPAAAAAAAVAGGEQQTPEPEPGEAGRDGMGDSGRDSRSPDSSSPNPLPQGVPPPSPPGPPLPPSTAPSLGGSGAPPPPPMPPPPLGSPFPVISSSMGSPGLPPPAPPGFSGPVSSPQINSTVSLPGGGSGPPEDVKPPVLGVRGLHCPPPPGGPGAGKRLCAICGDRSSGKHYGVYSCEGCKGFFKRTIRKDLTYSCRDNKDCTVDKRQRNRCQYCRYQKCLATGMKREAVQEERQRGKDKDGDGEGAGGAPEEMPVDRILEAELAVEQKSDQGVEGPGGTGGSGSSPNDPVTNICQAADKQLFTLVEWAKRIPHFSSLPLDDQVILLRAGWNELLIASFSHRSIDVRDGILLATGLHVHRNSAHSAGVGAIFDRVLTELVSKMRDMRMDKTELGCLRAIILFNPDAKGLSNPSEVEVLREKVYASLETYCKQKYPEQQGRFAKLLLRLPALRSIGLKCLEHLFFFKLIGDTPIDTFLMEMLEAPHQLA

On to `O=C/C=C/c1ccccc1`, for which the result in [1] and in assay [2] was inactive.
Turning to `COP(=S)(OC)Oc1ccc(S(=O)(=O)N(C)C)cc1`, the call in assay [3], in [4], in [5], in assay [6], in [7] and in [9] was inactive. The result in assay [10], in [2], in assay [11], in assay [12], in [13] and in assay [14] was inactive. The result in assay [15], in [16], in [17], in assay [18] and in assay [19] was inactive. The AC50 in assay [8] is 32.3 µM (active).
In the case of `O=C1C(Cl)=C(Cl)C(=O)c2ccccc21`, the call in [1] and in assay [2] was inactive.
For `CCCCCCCCSC(=O)Oc1cc(Cl)nnc1-c1ccccc1`, the molecule was called inactive in assay [1] and in assay [2].
For the molecule `Nc1ccc(N=Nc2ccc(-c3ccc(N=Nc4c(S(=O)(=O)O)cc5cc(S(=O)(=O)O)c(N=Nc6ccccc6)c(O)c5c4N)cc3)cc2)c(N)c1`, the molecule was classed as inactive in [1] and in assay [2].
With `CC1CN1P(=O)(N1CC1C)N1CC1C` (stereo not given), the call in assay [1], in assay [3] and in assay [2] was inactive.
With `CCOC(=O)CP(=O)(OCC)OCC`, the molecule was called inactive in assay [3].
Consider `COC(=O)c1sccc1S(=O)(=O)NC(=O)Nc1nc(C)nc(OC)n1`, for which the call in assay [1], in assay [4], in [5], in [6], in assay [7] and in [8] was inactive. Further, the outcome in assay [9], in assay [10], in assay [11], in [12], in assay [13] and in assay [14] was inactive. The result in assay [15], in assay [16], in [17], in assay [18] and in [19] was inactive.
On to `O=C(Cl)c1ccc(Cl)cc1`, for which the result in assay [3] was inactive.
`Nc1ccc(-c2ccc(N)c(Cl)c2)cc1Cl`: the AC50 was 11.2 µM (active) in assay [1]; 2.43 µM (active) in assay [8]; 2.21 µM (active) in [11]; 13.7 µM (active) in assay [13]; 2.76 µM (active) in assay [15]; 10.6 µM (active) in assay [17]. In addition, the outcome in [4], in [5], in [6], in assay [7], in [9] and in assay [10] was inactive. In addition, the outcome in assay [2], in [12], in [14], in [16], in assay [18] and in assay [19] was inactive.
For `CCC[CH2][Sn]([CH2]CCC)([CH2]CCC)[O]C(=O)c1ccccc1`, the half-maximal activity concentration (AC50) in [1] is 0.105 µM (active). Further, the molecule was classed as inactive in [2].
As for `CCCCC(CC)CO[N+](=O)[O-]` (stereo not given), the AC50 in [1] was 99.5 µM (active); in [4] it was 35.8 µM (active); in assay [7], 20 µM (active); in assay [8], 35.4 µM (active); in [11], 34.9 µM (active); in assay [13] it was 37.4 µM (active). Also, the AC50 in [14] is 30.6 µM (active); in assay [15] it was 36.1 µM (active); in [17], 33 µM (active); in assay [18] it was 31.9 µM (active); in assay [19], 32.6 µM (active). Besides, the outcome in assay [5], in assay [6], in [9], in assay [10], in [12] and in [16] was inactive.

(Values after PubChem BioAssay (EPA / NIEHS).)
